Source: PubChem
Peg3 prom inh – inhibitors of Peg3 promoter; HeLa PEG-Prom luciferase reporter, luminescence, overnight; inhibition, % at 20 µM; actives 1.7% (n = 360,000);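 active = inhibition of at least 50% at 20 µM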
HIF-2a inh – HIF-2a inhibition; 786-0 RCC cells HIF-2a reporter, luciferase luminescence, overnight; AID 624352; actives 0.72% (n = 360,000); inhibition, % at 18.8 µM;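 active = inhibition of the luminescence signal of 40% or more relative to plate controls, in a single-dose primary screen at 18.75 µM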
KKLEB cytotox – reduces viability of KKLEB cystic fibrosis airway cells; actives 0.36% (n = 360,000); AID 602141; KKLEB CF airway cells viability, ATPlite luminescence, overnight; hits give low values; cells stimulated with P. aeruginosa culture filtrate; activity change (cytotoxicity), % at 5 µM;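 active = corrected activity change at or below -50% at 5 µM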
TRPM1 prom inh – MITF TRPM1 promoter inhibition in SK-MEL-5 cells | SK-MEL-5 TRPM1 promoter luciferase, 24 h | inhibition, % at 12.5 µM | actives 0.83% (n = 330,000) | AID 488899;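 active = mean inhibition across replicates of 60% or more, whatever share of single replicates reaches that level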
B2AR ag – activates human beta-2 adrenergic receptor causing internalization | Am2.2-beta2AR cells, FAP receptor internalization, flow cytometry | response, % (test concentration not listed) | P07550 | actives 0.43% (n = 340,000) | AID 504454;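 active = response above a set limit, near 3 SD of response in nonfluorescent compounds, cut at about 42% in these data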
Target sequence (P07550 whole entry, looked up): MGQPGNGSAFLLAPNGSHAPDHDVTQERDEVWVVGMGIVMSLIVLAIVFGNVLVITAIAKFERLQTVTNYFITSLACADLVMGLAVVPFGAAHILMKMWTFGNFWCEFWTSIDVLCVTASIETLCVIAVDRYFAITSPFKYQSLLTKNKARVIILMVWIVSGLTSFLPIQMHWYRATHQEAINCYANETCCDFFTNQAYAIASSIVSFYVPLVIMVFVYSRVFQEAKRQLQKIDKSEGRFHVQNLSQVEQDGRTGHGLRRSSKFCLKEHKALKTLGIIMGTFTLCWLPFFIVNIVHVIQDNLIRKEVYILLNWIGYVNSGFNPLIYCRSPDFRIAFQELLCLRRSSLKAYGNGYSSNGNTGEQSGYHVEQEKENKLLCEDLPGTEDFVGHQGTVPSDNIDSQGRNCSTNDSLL
CF NFkB inh – inhibitors of cystic fibrosis induced NF-kB | actives 0.86% (n = 360,000) | KKLEB NF-kB-GFP reporter, PAF-induced, GFP fluorescence overnight | inhibition, % at 5 µM;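 active = at least 50% inhibition at 5 µM, scaled per plate between neutral and stimulator controls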;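 also: PAF is a Pseudomonas aeruginosa culture filtrate used as stimulus; plate controls were PAF-stimulated DMSO wells for no effect and unstimulated DMSO wells for full effect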
* hit, by the source's call. Only some compounds are listed: those with a hit (about 2.8% of all), similar ones and a draw of the others.

How did COc1cccc(C(C(=O)NCc2ccccc2)N2CCN(CCN3CCOCC3)CC2)c1OC (stereo unspecified) do in these assays?
HIF-2a inh: 4

How did CCCCCCC[N+](CC)(CC)CCCCc1ccc(Cl)cc1 do in these assays?
Peg3 prom inh: 15; HIF-2a inh: 3; KKLEB cytotox: -28; TRPM1 prom inh: 76*; B2AR ag: 0; CF NFkB inh: 3

Results for Clc1ccc2c(SCC3CO3)c3ccccc3nc2c1 (stereo unspecified) ?
Peg3 prom inh: 2; HIF-2a inh: -57; KKLEB cytotox: -1; TRPM1 prom inh: -5; B2AR ag: 82*; CF NFkB inh: -19

How did C#CCOCCOCCOCCNc1nc(N2CCN(C(=O)CCCCCCCCCCNC(=O)[C@H](CCCCN)n3cc(C[C@@H](C)CC)nn3)CC2)nc(N2CCN(C(=O)CCCCCCCCCCNC(=O)[C@H](CCCN=C(N)N)n3cc(C[C@@H](C)CC)nn3)CC2)n1 do in these assays?
Peg3 prom inh: 101*; HIF-2a inh: 41*; KKLEB cytotox: 0; TRPM1 prom inh: 104*; B2AR ag: 42*; CF NFkB inh: 12

Results for Clc1ccc(-c2nnc(-c3ccccc3)c(N3CCSCC3)n2)cc1 ?
Peg3 prom inh: -5; HIF-2a inh: -33; KKLEB cytotox: -15; TRPM1 prom inh: -23; B2AR ag: -5; CF NFkB inh: 6

What do the screens show for `O=C(NC(Sc1ccc(Cl)cc1)C(=O)O)c1ccccc1` (stereo unspecified)?
Peg3 prom inh: 20; HIF-2a inh: 10; KKLEB cytotox: 1; CF NFkB inh: -34

Results for CC1(C)Cc2c(sc(NC(=O)c3ccc4ncsc4c3)c2C(N)=O)C(C)(C)N1 ?
Peg3 prom inh: 22; HIF-2a inh: -54; KKLEB cytotox: -22; TRPM1 prom inh: 78*; B2AR ag: 16; CF NFkB inh: 6

How did CCc1cccc(CC)c1N1C(=O)CSCC1=O do in these assays?
Peg3 prom inh: 7; HIF-2a inh: 12; KKLEB cytotox: -10; CF NFkB inh: 12

What do the screens show for `CCCCn1nnnc1C1(C)CCC(=O)N1CCc1ccccc1F` (stereo unspecified)?
HIF-2a inh: -4

How did COc1ccc(C)cc1NC(=O)NC1CCCc2ccccc21 (stereo unspecified) do in these assays?
Peg3 prom inh: 55*; HIF-2a inh: 11; KKLEB cytotox: 2; TRPM1 prom inh: 10; B2AR ag: -8; CF NFkB inh: 11

Results for O=C1c2cc([N+](=O)[O-])cc3cc([N+](=O)[O-])cc(c23)C(=O)N1c1ccccn1 ?
Peg3 prom inh: 28; HIF-2a inh: 36; KKLEB cytotox: -2; TRPM1 prom inh: 82*; B2AR ag: 16; CF NFkB inh: 15

What do the screens show for `COc1ccc(S(=O)(=O)N2CCCCC2)cc1NC(=O)CN(C)C1CCCCC1`?
Peg3 prom inh: 23; HIF-2a inh: 19; KKLEB cytotox: -4; TRPM1 prom inh: 16; B2AR ag: -4; CF NFkB inh: -9

Results for Cc1cc(Nc2nc3ccccc3nc2Cl)n(-c2ccc([N+](=O)[O-])cc2)n1 ?
Peg3 prom inh: 53*; HIF-2a inh: 27; KKLEB cytotox: -19; TRPM1 prom inh: 11; B2AR ag: 3; CF NFkB inh: 41

How did Nc1nc(SCc2ccc(Cl)cc2Cl)n[nH]1 do in these assays?
Peg3 prom inh: -129; HIF-2a inh: -112; KKLEB cytotox: 15; TRPM1 prom inh: -44; B2AR ag: -7; CF NFkB inh: -23

How did COc1cccc2c(C)nc(Nc3nc(CSc4nnc(C)s4)cc(=O)[nH]3)nc12 do in these assays?
Peg3 prom inh: 76*; HIF-2a inh: 14; KKLEB cytotox: 11; TRPM1 prom inh: 16; B2AR ag: -8; CF NFkB inh: -5

Results for COc1ccc(C(C#N)=C2C=C(Cl)C(=NO)C=C2Cl)cc1 ?
Peg3 prom inh: -15; HIF-2a inh: -126; KKLEB cytotox: 4; CF NFkB inh: 68*

Results for CS(=O)(=O)c1ccc(Nc2nc(C(N)c3ccccc3)cs2)cc1 (stereo unspecified) ?
Peg3 prom inh: 4; HIF-2a inh: -2; KKLEB cytotox: -3; CF NFkB inh: -7

What do the screens show for `COc1ccc(N2CCN(CCCn3cnc4c(SC)ncnc43)CC2)cc1`?
Peg3 prom inh: -1; HIF-2a inh: -4; KKLEB cytotox: 2; CF NFkB inh: -12

Results for COc1cccc2sc(N(CCN(C)C)C(=O)/C=C/c3cccs3)nc12 ?
Peg3 prom inh: 13; HIF-2a inh: 23; KKLEB cytotox: -20; TRPM1 prom inh: 47; B2AR ag: 6; CF NFkB inh: 36

How did Cc1nc(C)c(-c2csc(Nc3cccc(O)c3)n2)s1 do in these assays?
Peg3 prom inh: -245; HIF-2a inh: -276; KKLEB cytotox: 9; TRPM1 prom inh: -42; B2AR ag: -3; CF NFkB inh: -25

Results for CC(=O)Oc1cccc2c1C(=O)C1CC=CC(OC(C)=O)C1C2=O (stereo unspecified) ?
Peg3 prom inh: -93; HIF-2a inh: -32; KKLEB cytotox: 10; TRPM1 prom inh: -1; B2AR ag: -9; CF NFkB inh: -72

How did CC(=O)Nc1ccc(S(=O)(=O)N2CCN(c3nc(NC4CCCC4)c4ccccc4n3)CC2)cc1 do in these assays?
Peg3 prom inh: 85*; HIF-2a inh: 6; KKLEB cytotox: -8; TRPM1 prom inh: 24; B2AR ag: 10; CF NFkB inh: 14

What do the screens show for `COCCn1c(C)cc(C(=O)CSc2n[nH]c(N)n2)c1C`?
Peg3 prom inh: -27; HIF-2a inh: -44; KKLEB cytotox: 8; TRPM1 prom inh: -13; B2AR ag: 8; CF NFkB inh: -2

How did Cc1cccc2cc(CN(Cc3ccccc3)C(=S)NCCCN(C)C)c(=O)[nH]c12 do in these assays?
Peg3 prom inh: 18; HIF-2a inh: 11; KKLEB cytotox: -9; TRPM1 prom inh: -22; B2AR ag: 2; CF NFkB inh: 11

What do the screens show for `CC(=O)NCc1ccc(C(=O)CCl)s1`?
Peg3 prom inh: 69*; HIF-2a inh: 18; KKLEB cytotox: -26; TRPM1 prom inh: 39; B2AR ag: 1; CF NFkB inh: 9

Results for CC1=NN(c2ccc(Cl)cc2)C(=O)C1C(c1ccccc1O)c1c(C)[nH]n(-c2ccc(Cl)cc2)c1=O (stereo unspecified) ?
Peg3 prom inh: 11; HIF-2a inh: 12; KKLEB cytotox: -50*; TRPM1 prom inh: 17; B2AR ag: 6; CF NFkB inh: 65*

What do the screens show for `CCOC(=O)N1CCN(c2ncnc3c2[nH]c2ccc(F)cc23)CC1`?
Peg3 prom inh: 32; HIF-2a inh: 22; KKLEB cytotox: 8; TRPM1 prom inh: 50; B2AR ag: -8; CF NFkB inh: -10

How did CCC(C)(O)c1cnc(CC(C)C)c(=O)n1O (stereo unspecified) do in these assays?
Peg3 prom inh: -1; HIF-2a inh: -6; KKLEB cytotox: 1; CF NFkB inh: -9
